Results reported in PubChem BioAssay (NCI).
Compounds without any hit were thinned out: in the full panel of roughly 83,000, 20% have a hit.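 Single-concentration screen, 48 h exposure, 96-well plates. Endpoint: percent growth. Below 10 = active.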 Calls of active or inactive are those of the source.

test system: SK-MEL-28 melanoma; experiment: NCI-60 one-dose screen, 48 h (100 = growth as untreated, 0 = no growth, -100 = all killed); conditions: 10 µM unless noted

Structure (SMILES)	growth
CN(CCn1sc(=O)n(Cc2ccccc2)c1=O)Cc1ccc2c(Cl)cc(Cl)c(O)c2n1	59.8% (inactive)
CCN(CC)CCOc1ccc(C(=C(C)c2ccc(Cl)cc2)c2ccc(OCCN(CC)CC)cc2)cc1	-88.5% (active)
CC(=O)OC[C@]12CCC(C)(C)C[C@H]1[C@@]1(O)[C@H](O)C[C@@H]3[C@@]4(C)CCCNC(C)(C)[C@@H]4CC[C@@]3(C)[C@]1(C)CC2	108% (inactive)
Cc1ccc(CNc2ccc(Cl)cc2NCc2ccc(C)c(O)c2)cc1O	31.9% (inactive)
COc1ccc(C(=O)C2C(c3ccc(OC)cc3)CN(C)C23C(=O)Nc2ccccc23)cc1 (stereo not drawn)	105% (inactive)
O=C(O)CCCN1C(=O)/C(=C/C(Cl)=C/c2ccccc2)SC1=S	7.4% (active)
O=C1/C(=C/c2ccc(Cl)cc2)COc2ccc(O)c(O)c21	60.2% (inactive)
COc1cc(CNC(=O)/C=C/C=C/c2ccc3c(c2)OCO3)ccc1OCc1cn(-c2ccc(C)c(C)c2)nn1	54.1% (inactive)
